KDM4E inh = qHTS Assay for Inhibitors of Human Jumonji Domain Containing 2E (JMJD2E) | 230,000 compounds, 1.6% hits | Lysine-specific demethylase 4E (Homo sapiens), B2RXH2 | Potency, µM (titrated, usually from 57.1 µM), for the others: at the top dose activity change, negative = inhibition, hits mostly inhibitors | JMJD2E catalytic domain, FDH-coupled NADH fluorescence (FDH is formaldehyde dehydrogenase);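 note: potency is the fitted concentration of half-maximal effect; 0% = wells with enzyme and -100% = buffer wells without enzyme; nearly all actives have a fitted effect of over 50% in size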
Target sequence (B2RXH2 1-337 limits assumed): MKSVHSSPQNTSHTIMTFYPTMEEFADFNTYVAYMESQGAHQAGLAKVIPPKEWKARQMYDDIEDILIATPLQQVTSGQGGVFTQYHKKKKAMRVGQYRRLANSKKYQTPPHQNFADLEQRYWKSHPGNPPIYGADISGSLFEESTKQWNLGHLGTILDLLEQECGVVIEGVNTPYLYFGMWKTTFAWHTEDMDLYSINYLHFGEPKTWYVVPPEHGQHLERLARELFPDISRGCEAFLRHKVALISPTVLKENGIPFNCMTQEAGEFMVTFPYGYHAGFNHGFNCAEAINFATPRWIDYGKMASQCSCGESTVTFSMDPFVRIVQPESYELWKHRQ
Tau FP inhib = qHTS for Inhibitors of Tau Fibril Formation, Fluorescence Polarization; AID 1468, 2008; 280,000 compounds, 0.39% hits; K18 P301L tau heparin fibrillization, Alexa594 FP, 6 h; Potency, µM (highest dose often 57.7 µM), inactives show at the top dose activity, negative = inhibition, usual class: inhibitors; Microtubule-associated protein tau (Homo sapiens), P10636; note: potency is the fitted concentration of half-maximal effect; nearly all actives have a fitted effect of over 55% in size
Target sequence (P10636 561-689 P618L limits assumed): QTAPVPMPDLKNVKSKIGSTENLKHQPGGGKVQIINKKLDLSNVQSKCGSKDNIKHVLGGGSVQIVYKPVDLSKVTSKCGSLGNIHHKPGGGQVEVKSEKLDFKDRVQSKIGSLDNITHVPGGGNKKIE
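Quantitative HTS format: compounds meet 15 uM recombinant K18 P301L tau and Alexa 594-tau tracer in 100 mM sodium acetate pH 7; 20 uM heparin triggers fibrillization at 37 C over 6 hr; FP gives the signal.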
Tau fluor cs = Counterscreen qHTS for Inhibitors of Tau Fibril Formation, Fluorescence Polarization. tau K18 P301L Alexa594 fluorescence, heparin fibrillization. Potency, µM (titrated, usually from 57.7 µM), for the others: at the highest dose activity change, negative = decrease. 280,000 compounds, 0.93% hits; note: potency is the fitted concentration of half-maximal effect; nearly all actives have a fitted effect of over 55% in size
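Human tau K18 P301L (15 uM unlabeled, 0.24 uM Alexa 594-labeled) in 100 mM sodium acetate pH 7 with 20 uM heparin, 6 hr at 37 C. ThT 30 uM added, 1 hr ambient; Alexa 594 FP and total fluorescence read at 555/632 nm.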
Tau ThT inhib = qHTS for Inhibitors of Tau Fibril Formation, Thioflavin T Binding; Potency, µM (doses to about 57.4 µM), for inactives: at the highest dose activity, negative = inhibition, most hits filed as inhibitors; AID 1460, 2008; recombinant tau K18 P301L, heparin-induced fibrillization, ThT fluorescence; Microtubule-associated protein tau (Homo sapiens), P10636; 270,000 compounds, 2.1% hits; note: potency is the fitted concentration of half-maximal effect; nearly all actives have a fitted effect of over 55% in size
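Using a mix of unlabeled (15 uM) and Alexa 594-labeled (0.24 uM) tau K18 P301L, heparin-triggered fibrillization over 6 hr at 37 C was scored by ThT fluorescence.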
NPSR antagonist = qHTS Assay for Antagonists of the Neuropeptide S Receptor: cAMP Signal Transduction; CHO-NPSR cells, cAMP TR-FRET, antagonist mode; Potency, µM (top dose mostly 38.3 µM), without a hit: at the top dose activity change, negative = inhibition, actives largely listed as inhibitors; AID 1461, 2008; 220,000 compounds, 1% hits; note: potency is the fitted concentration of half-maximal effect; nearly all actives have a fitted effect of over 50% in size
PNC assembly inh = High Content Assay for Compounds that inhibit the Assembly of the Perinucleolar Compartment; AID 2417, 2010; activity change (PNC), negative = inhibition, % at 10 µM; PC3M PTB-GFP, PNC prevalence imaging, 16 h; stronger effect = lower value; 140,000 compounds, 3.1% hits;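 active = readout at or below -70, meaning at least 70% loss of cells showing the perinucleolar compartment, a nuclear body marking cancer cells; inconclusive = readout between -30 and a set limit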;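 note: plate controls were DMSO wells for no effect and camptothecin positive control wells for full effect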
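Read-out is percentage of cells bearing a perinucleolar compartment, from automated 20x imaging of fixed, Hoechst-stained PC3M PTB-GFP cells. Cells were seeded 4 h, then exposed 16 h to compound (23 nl of library stock) in duplicate plates.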
Starred values were filed as active, the others as inactive; ? = inconclusive; / = no result given; ! = not active in a repeat; [ ] = dose if it differs, or a comment. Most compounds without a hit are left out; they make up all but 5.1% or so of the library. Unless noted, calls come from the whole dose curve; as a rule, active = well fitted curve in the direction sought with a large enough effect; inconclusive = small, poorly fitted or top-dose-only effect, or another doubt; inactive = no such curve, though single readings can be large; an effect the other way counts as inactive or inconclusive. Unless noted, % is set by controls: 0 for no effect and ±100 for the full control effect.

SMILES | KDM4E inh | Tau FP inhib | Tau fluor cs | Tau ThT inhib | NPSR antagonist | PNC assembly inh
Cc1cccc(OCCSc2nc3ccc(NC(=O)c4cccs4)cc3s2)c1 | / | 7.08µM* | ? | 7.2% | / | /
COc1cccc(Cn2c(=O)n(CC3CCC(C(=O)N4CCCCC4)CC3)c(=O)c3sccc32)c1 (stereo not given) | / | -0.2% | -7.3% | -12.4% | / | /
O=C(Nc1cccc(-c2csc(Nc3ccc(Cl)cc3)n2)c1)c1ccccc1 | -0.7% | -11.9% | 14.1µM*[quencher] | 14.1µM* | -50.2% | /
CCOCCCn1c(SCC(=O)NCc2ccccc2)nc2c(sc3ccccc32)c1=O | / | -5.4% | 1.7% | 11.0% | / | /
CCOC(=O)CNC=C(C(=O)OCC)C(=O)OCC | 1.4% | -7.5% | -17.1% | -9.5% | -1.3%[46.1 µM] | -95.6*
Nc1sc(-c2ccccc2)cc1C(=O)O | -3.1% | -0.8% | -1.1% | -5.2% | -20.2%[46.1 µM] | -4.3
COc1ccc(-c2csc(-c3cc4ccccc4oc3=N)n2)cc1 | 31.2% | -12.1% | -23.9% | ? | -28.4% | -93.2*
CC(C)(C)OC(=O)N1CCC[C@H]1c1nnc(SCc2ccccc2Cl)o1 | -4.4% | 1.4% | 1.4% | 3.7% | -21.0%[46.1 µM] | -113.7*
COc1ccc(N2CCN(Cc3nc4c(c(=O)[nH]c(=O)n4C)n3Cc3ccccc3C)CC2)cc1 | / | -0.1% | -6.4% | -4.0% | / | /
COCCn1c(C)cc(O)c(C(c2ccccc2OC)N2CCCCC2)c1=O (stereo not given) | / | 2.4% | 5.4% | ? | / | /
CCCc1cc(C(=O)N/N=C/c2ccc(C)o2)c2ccccc2n1 | -11.2% | -5.2% | -3.9% | -0.8% | -9.7%[46.1 µM] | -0.5
Cc1cc2oc(C(=O)Nc3ccc(S(N)(=O)=O)cc3)cc(=O)c2cc1C | / | -6.9% | 4.1% | -0.3% | / | /
O=C(CNc1cccc2ccccc12)N/N=C/c1ccccn1 | ? | -1.5% | ? | ? | 12.0% | /
O=C(Cn1cnc2c(nnn2Cc2ccccc2)c1=O)N1CCN(c2ccccc2)CC1 | 4.5% | -3.2% | -8.5% | ? | -1.3%[46.1 µM] | ?
C(=N\Nc1nc(-c2ccccn2)nc2ccccc12)/c1ccccc1 | 8.91µM* | -13.7% | ? | -11.1% | ? | /
C=CC(C1=CC(=O)C(OC)=CC1=O)c1ccccc1 (stereo not given) | 2.24µM* | 20µM* | 14.1µM*[quencher] | 15.8µM* | / | /
CCc1ccc(-n2nc(C)c3c(C)cc(=O)n(CC(=O)Nc4cc(C)ccc4C)c32)cc1 | / | -7.4% | 1.3% | 3.5% | / | /
Cc1cc(Cl)ccc1NS(=O)(=O)c1c(C(=O)N2CCC(C)CC2)c(C)n(C)c1C | / | 7.2% | -7.2% | -2.3% | / | /
CCC(CC)C(=O)Nc1nnc2n1CCS2 | / | 3.8% | 5.5% | 4.3% | / | /
CC(=O)c1c(C)oc2c(Cl)cc(NS(=O)(=O)c3cc(C)c(C)cc3C)cc12 | / | -3.6% | 3.5% | 12.5% | / | /
O=C(CNc1cccc2ccccc12)N/N=C/c1cccc(Oc2ccccc2)c1 | 28.2µM* | ? | 7.94µM*[quencher] | ? | -12.1% | 9.9
CCCCN(C)CC(O)Cn1cc(/C=C/C(=O)c2ccc(OCC)cc2)c2ccccc21 (stereo not given) | / | -11.9% | ? | 11.2µM* | / | /
COc1cccc([C@@H]2Oc3ccc(OC)cc3C[C@H]2OC(=O)N[C@H]2CCCc3ccccc32)c1 | 3.6% | 0.1% | -6.3% | 3.1% | / | /
CCCc1ccc(C(=O)CCC(=O)O)cc1 | -26.3% | 1.0% | 0.5% | -4.9% | -0.4%[46.1 µM] | -95.6*
O=C(O)CN1CCCC1=Nc1ccccc1 | -6.1% | -2.5% | -5.3% | 1.5% | -37.5%[46.1 µM] | -10.7
SMILES | KDM4E inh | Tau FP inhib | Tau fluor cs | Tau ThT inhib | NPSR antagonist | PNC assembly inh
Cc1ccccc1OCCSc1nc2ccc(NC(=O)c3ccccc3)cc2s1 | / | 11.2µM* | ? | -2.0% | / | /
COc1cc(O)c2c(=O)c(O)c(-c3ccc(O)c(O)c3)oc2c1 | 22.4µM* | -1.9% | 20µM*[quencher] | 5.01µM* | / | /
CC1(C)CC(=O)c2c(oc3cc(O)c(O)cc23)C1 | 12.6µM* | ? | ? | 28.2µM* | -6.9%[46.1 µM] | 47.3
CC(C)OCCCNC(=O)c1ccc2c(c1)N(Cc1c(F)cccc1Cl)C(=O)c1ccccc1S2 | / | -5.5% | -16.9% | -8.6% | / | /
Cc1oc(-c2cccc(Cl)c2)nc1CN1CCC(C(=O)NCc2ccc(F)cc2)CC1 | / | 0.6% | -12.6% | 1.3% | / | /
Cc1ccc(C)c(N2CCN(C(=O)c3cnc4c(-c5ccccc5)c(C)nn4c3C)CC2)c1 | / | 1.5% | -5.0% | -12.6% | / | /
CCc1ccc(N2CC(c3nc4ccccc4n3Cc3ccccc3C)CC2=O)cc1 (stereo not given) | / | -6.9% | -6.1% | -0.4% | / | /
Cc1cccc(NC(c2ccccc2C)c2ccc3ccc(C)nc3c2O)n1 (stereo not given) | / | -4.9% | -23.9% | ? | / | /
O=C(Nc1ccc(N2CCCC2)c(Cl)c1)c1cccs1 | 0.8% | 10.8% | 15.8µM*[quencher] | ? | -31.4% | /
Cc1nc(C)c(C(=O)N/N=C/c2c[nH]c3ccccc23)s1 | ? | 11.4% | -20.2% | ? | 0.0%[46.1 µM] | -87.0*
COc1ccc(OC)c2c(=S)c3ccccc3[nH]c12 | ? | 7.94µM* | 11.2µM*[quencher] | 3.98µM* | / | /
Cc1ccc(CN2C(=O)C(=O)c3cc(Br)cc(C)c32)cc1 | / | ? | ? | 28.2µM* | / | /
COc1ccc(Sc2ccccc2CN(C)C)cc1OC | 3.0% | -4.5% | -3.4% | -1.4% | 4.3%[46.1 µM] | 14.9
Cc1ccc(N(CC(=O)N2CCN(c3ccc(Cl)cc3)CC2)S(=O)(=O)c2c(C)noc2C)cc1 | / | -3.4% | -19.4% | -4.8% | / | /
COc1ccc(-n2c(=O)c3ccccc3n(Cc3ccccc3C)c2=O)c(OC)c1 | / | -5.3% | -14.7% | -11.5% | / | /
O=C(O)COc1ccc(C(=O)c2cccs2)c(Cl)c1Cl | / | 11.8% | -0.9% | -7.5% | / | /
CCS(=O)(=O)N1N=C(c2ccc(C)cc2)CC1c1cc2ccc(OC)cc2nc1Cl (stereo not given) | / | 39.8µM* | ? | -8.6% | / | /
COc1ccc(Nc2ncc(C(=O)Nc3cc(Cl)c(OC)cc3OC)c3ccccc23)cc1 | / | ? | ? | -20.5% | / | /
COC(=O)c1cc(NC(=O)c2cccc(C(F)(F)F)c2)c(=O)oc1C/C=N/OCc1cccc(Cl)c1Cl | 20µM* | -5.3% | -26.5% | ? | 0.2%[46.1 µM] | -22.5
